Rows were chosen to be rich in hits. Some 2.8% of all compounds tested hit in one or more screens of this group.
FEN1 inhibitor: qHTS Assay for the Inhibitors of Human Flap endonuclease 1 (FEN1); P39748; Recombinant FEN1 flap cleavage, fluorescence, 15 min; Potency, µM (doses to about 114 µM), usual class: inhibitors; 390,000 tested, 0.35% active; AID 588795, 2011; further: nearly all actives have a fitted effect of over 65% in size
Target sequence (P39748 whole entry, looked up): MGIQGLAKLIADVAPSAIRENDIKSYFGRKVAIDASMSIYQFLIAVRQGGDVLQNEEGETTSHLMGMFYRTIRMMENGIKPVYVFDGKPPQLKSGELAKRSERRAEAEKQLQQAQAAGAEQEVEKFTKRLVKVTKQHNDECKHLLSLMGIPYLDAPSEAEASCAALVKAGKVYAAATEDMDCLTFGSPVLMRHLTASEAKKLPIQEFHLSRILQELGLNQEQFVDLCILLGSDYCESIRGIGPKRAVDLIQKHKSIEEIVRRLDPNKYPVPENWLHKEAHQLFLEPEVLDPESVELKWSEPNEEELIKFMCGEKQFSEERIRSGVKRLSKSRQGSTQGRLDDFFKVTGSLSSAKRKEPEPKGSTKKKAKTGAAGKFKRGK
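Enzyme 10 nM, 15 min RT preincubation with compound; start with substrate 50 nM final; reads at 0 and 15 min; qHTS titration, four-parameter Hill fit.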
Pol beta inh: qHTS Assay for Inhibitors of DNA Polymerase Beta | P06746 | Pol beta primer extension/strand displacement, fluorescence kinetic | Potency, µM (series often up to 114 µM), actives largely listed as inhibitors | 340,000 tested, 1.3% active
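Reaction started by 50 nM substrate onto compound-treated Pol beta (10 nM, 15 min preincubation, room temperature); plates read at 0 min and 10 min. Normalized concentration-effect data fitted by four-parameter Hill equation.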
PI5P4Ka inh: qHTS for Inhibitors of phosphatidylinositol 5-phosphate 4-kinase (PI5P4K) | PI5P4Kalpha enzyme, ADP-Glo luminescence, 60 min; stronger effect = lower value | Phosphatidylinositol 5-phosphate 4-kinase type-2 alpha (Homo sapiens), P48426 | AID 652105, 2013 | max response, % | 330,000 tested, 1.2% active; active means max response of -50% or lower; inconclusive means between -30% and -50%; inactive means -30% or higher; further: value at the top dose of about 77 µM
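PI5P4Kalpha ADP-Glo assay; 5 microM ATP final; 60 min RT reaction; HEPES pH 7.4/EGTA/CHAPS, 5% DMSO; controls lacking substrate or enzyme; luminescent end-point.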
POLI inh: qHTS for Inhibitors of Polymerase Iota. Potency, µM (titrated, usually from 115 µM), actives largely listed as inhibitors. DNA polymerase iota (Homo sapiens), Q9UNA4. Pol iota fluorescent replication assay, 10 min. 390,000 tested, 1% active
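Fluorescent replication assay read twice, at 0 min and 10 min after adding 50 nM (final) substrate. Enzyme (10 nM) and compounds were first incubated 15 min at room temperature; enzyme-free buffer wells were negative controls.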
Pol kappa inh-1: qHTS for Inhibitors of Polymerase Kappa; DNA polymerase kappa (Homo sapiens), Q9UBT6; purified Pol kappa, fluorescent DNA synthesis assay, 10 min; 400,000 tested, 0.53% active; Potency, µM (doses to about 107 µM), hits mostly inhibitors
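Kinetic fluorescence readout at 0 and 10 min followed reaction start with substrate at 50 nM final. Beforehand, enzyme (10 nM Pol kappa) stood 15 min with compound at room temperature; buffer-only wells were negative controls.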
Pol eta inh-1: qHTS for Inhibitors of Polymerase Eta; Potency, µM (highest dose often 114 µM), hits mostly inhibitors; AID 588591, 2011; 390,000 tested, 1.2% active; recombinant Pol eta, fluorescent DNA replication assay; DNA polymerase eta (Homo sapiens), Q9Y253
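Fluorescent replication assay: 50 nM final substrate added after a 15 min room-temperature compound preincubation with 10 nM enzyme. Signal taken at 0 min and again at 10 min.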
Pol kappa inh-2: qHTS for Inhibitors of Polymerase Kappa: Confirmatory Assay for Cherry-picked Compounds; shares compounds with Pol eta inh-1; purified Pol-kappa, fluorescent strand-displacement substrate; Potency, µM, usual class: inhibitors; 920 tested, 76% active; AID 720501, 2013
Pol eta inh-2: qHTS for Inhibitors of Polymerase Eta: Confirmatory Assay for Cherry-picked Compounds. shares compounds with Pol eta inh-1. Pol eta primer extension, TAMRA/BHQ fluorescence, 10 min. Potency, µM, usual class: inhibitors. 2,600 tested, 64% active
Large screens that a line does not name were inactive (follow-up assays come after a bar, where shown). Unless noted, the call rests on the fitted dose curve; in most records, active means well fitted curve in the direction sought with a large enough effect; inconclusive means small, poorly fitted or top-dose-only effect, or another doubt; inactive means no such curve, though single readings can be large; an effect the other way counts as inactive or inconclusive.

O=c1c(Cl)c(NCc2ccccc2)cnn1C12CC3CC(CC(C3)C1)C2	none
CCN(CC(=O)Nc1ccc(N2CCOCC2)cc1)CC(=O)NC(C)(C)C	none
COC(=O)c1sc(-c2ccc(C(C)(C)C)cc2)cc1NC(=O)c1ccccc1C(=O)O	Pol beta inh inconclusive, PI5P4Ka inh inconclusive, Pol eta inh-1 89.1µM | Pol kappa inh-2 inconclusive
COc1ccc(Nc2nc(C)cc(=O)[nH]2)cc1	none
N#CCC(=O)Nc1ccc(C(=O)NCc2ccccn2)cc1	none
CC(N=Cc1cc([N+](=O)[O-])ccc1O)c1ccccc1 (stereo unspecified)	PI5P4Ka inh inconclusive
Cc1oc2c(C)c3oc(=O)c(CCC(=O)N4CCCCC4)c(C)c3cc2c1C	none (no result: PI5P4Ka inh)
CC(=O)NC(CC(=O)N1CCN(C(C)=O)CC1)c1ccccc1 (stereo unspecified)	none
O=C(c1[nH]c(C(F)(F)F)nc1-c1ccccc1)N1CCN(c2ncccc2C(F)(F)F)CC1	none (no result: FEN1 inhibitor, Pol beta inh, POLI inh, Pol kappa inh-1, Pol eta inh-1)
CC1=NN(c2cccc(C(=O)O)c2)C(=O)/C1=C\C=C/c1ccccc1	FEN1 inhibitor 79.4µM, POLI inh inconclusive, Pol eta inh-1 17.8µM | Pol eta inh-2 26.9
CCOc1ccccc1NC(=O)Nc1cc2c(cc1N1CCCCC1)n(CC)c(=O)n2CC	none (no result: PI5P4Ka inh)
CC1C/C(=C/c2ccncc2)C(=O)/C(=C/c2ccncc2)C1 (stereo unspecified)	POLI inh inconclusive, Pol eta inh-1 32µM | Pol eta inh-2 76
CC(C)n1cc(/C=C2/SC(=O)N(CC(=O)N3CCCC3)C2=O)c2ccccc21	none
CSc1ccc(/C=C2/C(=N)N3N=C(CC(=O)N4CCCC4)SC3=NC2=O)cc1	POLI inh 79µM, Pol kappa inh-1 inconclusive, Pol eta inh-1 40µM | Pol eta inh-2 inconclusive
COc1cccc(NC(=O)Cn2cc(S(=O)(=O)N3CCCC3)c(S(=O)(=O)N3CCCC3)c2)c1	Pol beta inh inconclusive, POLI inh inconclusive, Pol eta inh-1 89.1µM (no result: PI5P4Ka inh) | Pol kappa inh-2 37.7 | Pol eta inh-2 inconclusive
Cc1sc2ncnc(N[C@@H](CCC(=O)O)C(=O)O)c2c1C	none
NC(=O)CN1CCN(CCN2C(=O)c3cccc4cccc(c34)C2=O)CC1	none
C/C(=N\Nc1ccc(C(=O)O)cc1)c1ccc(Br)cc1	Pol beta inh 20µM, POLI inh 39.8µM, Pol kappa inh-1 inconclusive, Pol eta inh-1 12.6µM | Pol eta inh-2 26.9
CCc1c(C)sc(NC(=O)CC#N)c1C#N	FEN1 inhibitor inconclusive, Pol beta inh inconclusive, POLI inh 44.7µM, Pol kappa inh-1 inconclusive, Pol eta inh-1 22.4µM (no result: PI5P4Ka inh) | Pol eta inh-2 inconclusive
O=C(O)c1ccc(CSc2n[nH]c(-c3ccco3)n2)cc1	FEN1 inhibitor inconclusive, Pol beta inh inconclusive, POLI inh 20µM, Pol kappa inh-1 44.7µM, Pol eta inh-1 11.2µM | Pol eta inh-2 inconclusive
COc1ccc(C2Nc3ccccc3NC3=C2C(=O)CC(C)(C)C3)cc1 (stereo unspecified)	POLI inh inconclusive
Cc1cccc(N2CCN(S(=O)(=O)c3ccc4c(c3)C(C)(C)C(=O)N4C)CC2)c1C	Pol beta inh 12.6µM, PI5P4Ka inh inconclusive, POLI inh inconclusive, Pol kappa inh-1 inconclusive, Pol eta inh-1 22.4µM | Pol eta inh-2 inconclusive
Cc1cccc(C)c1NC(=O)CN(C)C(=O)c1ccc2nc[nH]c2c1	POLI inh 22.4µM, Pol kappa inh-1 inconclusive, Pol eta inh-1 inconclusive (no result: Pol beta inh) | Pol eta inh-2 67.5
C=CCN1C=C2C(=O)C(C)(OC(=O)CCC(=O)OC)C(=O)C(Br)=C2C=C1c1ccc(OC)cc1 (stereo unspecified)	PI5P4Ka inh inconclusive, POLI inh inconclusive, Pol eta inh-1 inconclusive
CCC1(c2ccccc2)NC(=O)N(CC(=O)NCc2ccc(C)cc2)C1=O (stereo unspecified)	none
Cc1occc1-c1nnc(SCC(=O)NCc2ccco2)n1CC(C)C	Pol beta inh inconclusive, Pol kappa inh-1 inconclusive, Pol eta inh-1 25.1µM | Pol eta inh-2 inconclusive
Nc1ncnc2c1cnn2C1CCCCC1	none
COCCN(C(=O)COC(=O)Cc1coc2cc(C)ccc12)c1c(N)n(Cc2ccccc2)c(=O)[nH]c1=O	PI5P4Ka inh inconclusive, POLI inh 35µM, Pol kappa inh-1 inconclusive, Pol eta inh-1 20µM (no result: Pol beta inh) | Pol eta inh-2 60
COc1ccc(-n2c(C)cc(/C=C3\C(=N)N4N=C(CC(=O)N5CCOCC5)SC4=NC3=O)c2C)c(OC)c1	Pol beta inh inconclusive, POLI inh 45µM, Pol kappa inh-1 inconclusive, Pol eta inh-1 40µM | Pol eta inh-2 inconclusive
Cc1nc2ncnn2c(N2CCN(C(=O)Cc3cccs3)CC2)c1C	Pol beta inh 20µM, POLI inh inconclusive, Pol kappa inh-1 inconclusive, Pol eta inh-1 79µM (no result: PI5P4Ka inh) | Pol eta inh-2 inconclusive
Cc1c(C(=O)Nc2cccc(F)c2)oc2c1-c1nn(Cc3c(F)cccc3Cl)cc1CC2	Pol eta inh-1 89.1µM (no result: PI5P4Ka inh) | Pol kappa inh-2 47.4
CC(=O)OCC(NC(=O)C1CCCN1C(=O)OC(C)(C)C)C1OC(n2cc(F)c(=O)[nH]c2=O)C(OC(C)=O)C1OC(C)=O (stereo unspecified)	none (no result: Pol beta inh, PI5P4Ka inh, Pol eta inh-1)
CCOC(=O)Cc1nnc(NC(=O)CSc2nnc3c(n2)[nH]c2ccccc23)s1	Pol beta inh 18µM, POLI inh 25µM, Pol kappa inh-1 79µM, Pol eta inh-1 20µM | Pol eta inh-2 43
O=C(O)c1c(C(=O)O)c(-c2ccc(Cl)c(Cl)c2)n2c1CSC2	Pol beta inh inconclusive, POLI inh inconclusive, Pol eta inh-1 50µM | Pol kappa inh-2 38
COc1ccc(C(=O)CCc2ccccc2)c(O)c1	none (no result: Pol beta inh)

Compound activity: PubChem, National Center for Advancing Translational Sciences (NCATS)
